Assay results taken from PubChem BioAssay (EPA / NIEHS).
The source made the active and inactive calls. Rule for the calls: active = hit-call score of the fitted dose curve at least 0.9, where 1 is the maximum; inactive = score below 0.9.

Columns and labels:
[1] = APR_HepG2_P-H2AX_72hr: Apredica 72-hour HepG2 Assay for H2AX Phosphorylation (AID 2282916); settings: imaging, actives raise or lower the signal;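 note: phospho-histone H2A.x immunostain intensity per cell marking DNA damage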
Procedure, shortened: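 Human hepatoma HepG2 cells are dosed across ten concentrations (0.39 to 200 uM, 0.5% v/v DMSO) and incubated 72 hr. Phospho-histone H2A.x is then detected by antibody staining alongside c-Jun and Hoechst, and quantified by automated fluorescence imaging.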

[2] = APR_HepG2_MitoMembPot_72hr: Apredica 72-hour HepG2 Assay for Mitochondrial Membrane Potential (AID 2282917); settings: imaging, actives raise or lower the signal
Procedure, shortened: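 HepG2 cells exposed 72 h to compounds at 0.39–200 uM (0.5% v/v DMSO, duplicates); MitoTracker Red CMXRos 250 nM loaded 30 min before 3.7% formaldehyde fixation, imaged by HCS fluorescence. Bidirectional fit versus DMSO.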

[3] = APR_HepG2_MicrotubuleCSK_72hr: Apredica 72-hour HepG2 Assay for Microtubule CSK Stabilty (AID 2282919); settings: HepG2 microtubule cytoskeleton, high-content imaging, actives raise or lower the signal
Procedure, shortened: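 Ten-point dosing (0.39–200 uM, 0.5% DMSO) of HepG2 for 72 hr, with taxol as the cytoskeletal positive control. The cells were formaldehyde-fixed and then stained with alpha-tubulin/Cy5 and Hoechst. Imaging at 20x used a −2 um Z offset for tubulin.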

[4] = APR_HepG2_P-H2AX_24hr: Apredica 24-hour HepG2 Assay for H2AX Phosphorylation (AID 2282920); settings: high-content imaging, actives raise or lower the signal
Procedure, shortened: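 HepG2, 24 hr, cpd 0.39–200 uM (10 conc, duplicate), DMSO 0.5% v/v final. Fix 3.7% formaldehyde, Triton X-100 permeabilize, anti-phospho-H2A.x 1:200 + Hoechst 2 ug/mL. Imaged, bidirectional fit vs DMSO.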

[5] = APR_HepG2_StressKinase_72hr: Apredica 72-hour HepG2 Assay for Stress Kinase (AID 2282921); settings: HepG2 stress kinase (phospho-c-Jun) imaging, actives raise or lower the signal
Procedure, shortened: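 After a 72 h compound treatment spanning 0.39 to 200 uM, formaldehyde-fixed cells are labelled for phosphorylated c-Jun and nuclei, imaged by automated fluorescence microscopy, and activity is fitted in both directions relative to DMSO controls.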

[6] = APR_HepG2_StressKinase_24hr: Apredica 24-hour HepG2 Assay for Stress Kinase (AID 2282922); settings: HepG2 stress kinase (phospho-c-Jun) imaging, actives raise or lower the signal
Procedure, shortened: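 After 24 hr compound treatment (up to 200 uM, final DMSO 0.5% v/v), HepG2 cells are fixed and multiplex-labeled; phospho-c-Jun intensity is captured by high-content fluorescence imaging and analyzed relative to DMSO.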

[7] = APR_HepG2_p53Act_72hr: Apredica 72-hour HepG2 Assay for p53 Activation (AID 2282923); settings: high-content imaging, actives raise or lower the signal;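 note: average cellular p53 protein immunofluorescence intensity in HepG2 cells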
Procedure, shortened: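 Imaging-based endpoint: after 72 hr compound exposure (up to 200 uM, 0.5% DMSO), fixed and permeabilized monolayers were labelled with anti-p53 antibody and imaged; signal change in either direction was fitted relative to DMSO controls.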

[8] = APR_HepG2_MitoMass_72hr: Apredica 72-hour HepG2 Assay for Mitochondrial Mass (AID 2282924); settings: high-content imaging, actives raise or lower the signal;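 note: MitoTracker Red CMXRos stain intensity per cell imaged as mitochondrial mass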
Procedure, shortened: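 Steps: treat HepG2 72 hr (0.39–200 uM, duplicate wells); load MitoTracker Red CMXRos, 250 nM, 30 min; fix with 3.7% formaldehyde, permeabilise with 0.5% Triton X-100; capture images, nuclei via Hoechst 33342; fit bidirectionally against DMSO.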

[9] = APR_HepG2_NuclearSize_72hr: Apredica 72-hour HepG2 Assay for Nuclear Size (AID 2282925); settings: high-content imaging, actives raise or lower the signal
Procedure, shortened: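 Compounds (0.39–200 uM, final DMSO 0.5%) were applied to HepG2 for 72 hr. Cells were then formaldehyde-fixed, permeabilized and labelled with Hoechst 33342. Nuclear diameter was quantified from six images per well.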

## CN(C)c1ccc(Cc2ccc(N(C)C)cc2)cc1
[1]
  outcome: inactive
[2]
  outcome: inactive
[3]
  AC50: 37.4 µM (active)
[4]
  outcome: inactive
[5]
  outcome: inactive
[6]
  outcome: inactive
[7]
  outcome: inactive
[8]
  outcome: inactive
[9]
  outcome: inactive

## C1N2CN3CN1CN(C2)C3
[1]
  outcome: inactive
[2]
  outcome: inactive
[3]
  outcome: inactive
[5]
  outcome: inactive
[6]
  outcome: inactive
[7]
  outcome: inactive
[8]
  outcome: inactive
[9]
  outcome: inactive

## CC1(C)C(=O)N(Br)C(=O)N1Br
[1]
  outcome: inactive
[2]
  outcome: inactive
[3]
  outcome: inactive
[5]
  outcome: inactive
[6]
  outcome: inactive
[7]
  outcome: inactive
[8]
  outcome: inactive
[9]
  outcome: inactive

## O=c1n(CC2CO2)c(=O)n(CC2CO2)c(=O)n1CC1CO1 (stereo not given)
[1]
  AC50: 15.2 µM (active)
[2]
  outcome: inactive
[3]
  outcome: inactive
[5]
  outcome: inactive
[6]
  AC50: 31.6 µM (active)
[7]
  AC50: 5.06 µM (active)
[8]
  AC50: 50 µM (active)
[9]
  outcome: inactive

## CC(=O)c1ccc2c(c1)[C@H](NC(=O)c1ccc(F)cc1)[C@@H](O)C(C)(C)O2
[1]
  outcome: inactive
[2]
  outcome: inactive
[3]
  outcome: inactive
[4]
  outcome: inactive
[5]
  outcome: inactive
[6]
  outcome: inactive
[7]
  outcome: inactive
[8]
  outcome: inactive
[9]
  outcome: inactive

## CCOC(=O)CC(CC(=O)OCC)(OC(C)=O)C(=O)OCC
[1]
  outcome: inactive
[2]
  outcome: inactive
[3]
  outcome: inactive
[5]
  outcome: inactive
[6]
  outcome: inactive
[7]
  outcome: inactive
[8]
  outcome: inactive
[9]
  outcome: inactive

## CCCCCCc1ccc(O)cc1O
[1]
  outcome: inactive
[2]
  outcome: inactive
[3]
  outcome: inactive
[5]
  outcome: inactive
[6]
  AC50: 158 µM (active)
[7]
  outcome: inactive
[8]
  outcome: inactive
[9]
  outcome: inactive

## CCOCCO
[1]
  outcome: inactive
[2]
  outcome: inactive
[3]
  outcome: inactive
[5]
  outcome: inactive
[6]
  outcome: inactive
[7]
  outcome: inactive
[8]
  outcome: inactive
[9]
  outcome: inactive

## CCCN(C1CCN(C(=O)C2CCNCC2)CC1)[C@@H]1CCc2ccc(OC)cc2C1
[1]
  AC50: 64 µM (active)
[2]
  outcome: inactive
[3]
  outcome: inactive
[4]
  AC50: 80.8 µM (active)
[5]
  outcome: inactive
[6]
  outcome: inactive
[7]
  AC50: 68.9 µM (active)
[8]
  AC50: 111 µM (active)
[9]
  outcome: inactive

## CC(C)=CCCC(C)CCO (stereo not given)
[1]
  outcome: inactive
[2]
  outcome: inactive
[3]
  outcome: inactive
[5]
  outcome: inactive
[6]
  outcome: inactive
[7]
  outcome: inactive
[8]
  AC50: 0.0391 µM (active)
[9]
  outcome: inactive

## CCOC(=O)COc1ccc2c(c1)CC(NCC(O)c1cccc(Cl)c1)CC2 (stereo not given)
[1]
  outcome: inactive
[2]
  outcome: inactive
[3]
  outcome: inactive
[5]
  outcome: inactive
[6]
  outcome: inactive
[7]
  outcome: inactive
[8]
  outcome: inactive
[9]
  outcome: inactive

## CC/C(=C\C(=N/O)C(N)=O)C(C)[N+](=O)[O-] (stereo not given)
[1]
  outcome: inactive
[2]
  outcome: inactive
[3]
  outcome: inactive
[4]
  outcome: inactive
[5]
  outcome: inactive
[6]
  outcome: inactive
[7]
  outcome: inactive
[8]
  outcome: inactive
[9]
  outcome: inactive

## O=C(O)c1cc(N=Nc2ccc(S(=O)(=O)Nc3ccccn3)cc2)ccc1O
[1]
  outcome: inactive
[2]
  AC50: 88.8 µM (active)
[3]
  outcome: inactive
[5]
  outcome: inactive
[6]
  outcome: inactive
[7]
  outcome: inactive
[8]
  outcome: inactive
[9]
  outcome: inactive

## CC1=CC(=O)CC(C)(C)C1
[1]
  outcome: inactive
[2]
  outcome: inactive
[3]
  outcome: inactive
[4]
  outcome: inactive
[5]
  outcome: inactive
[6]
  outcome: inactive
[7]
  outcome: inactive
[8]
  outcome: inactive
[9]
  outcome: inactive

## COCCOc1cc2cc(C(=O)NC3CCN(C(C)C)CC3)n(CC(=O)Nc3ccc(Cl)cn3)c2cn1
[1]
  outcome: inactive
[2]
  outcome: inactive
[3]
  AC50: 83.7 µM (active)
[4]
  AC50: 94.3 µM (active)
[5]
  outcome: inactive
[6]
  outcome: inactive
[7]
  outcome: inactive
[8]
  outcome: inactive
[9]
  outcome: inactive

## COc1ccc2sc(C(=O)Nc3nnn[nH]3)c(OC(C)C)c2c1
[1]
  outcome: inactive
[2]
  outcome: inactive
[3]
  outcome: inactive
[5]
  outcome: inactive
[6]
  outcome: inactive
[7]
  outcome: inactive
[8]
  outcome: inactive
[9]
  outcome: inactive

## CCCCCCCCCCCCc1ccccc1
[1]
  outcome: inactive
[2]
  outcome: inactive
[3]
  outcome: inactive
[5]
  outcome: inactive
[6]
  outcome: inactive
[7]
  outcome: inactive
[8]
  outcome: inactive
[9]
  outcome: inactive

## CC(C)=CCC/C(C)=C/CO
[1]
  outcome: inactive
[2]
  outcome: inactive
[3]
  outcome: inactive
[4]
  outcome: inactive
[5]
  outcome: inactive
[6]
  outcome: inactive
[7]
  AC50: 107 µM (active)
[8]
  outcome: inactive
[9]
  outcome: inactive

## O=C1CCC(N2C(=O)c3ccccc3C2=O)C(=O)N1 (stereo not given)
[1]
  outcome: inactive
[2]
  outcome: inactive
[3]
  outcome: inactive
[5]
  outcome: inactive
[6]
  outcome: inactive
[7]
  outcome: inactive
[8]
  outcome: inactive
[9]
  outcome: inactive

## CCNc1ccccc1
[1]
  outcome: inactive
[2]
  outcome: inactive
[3]
  outcome: inactive
[4]
  outcome: inactive
[5]
  outcome: inactive
[6]
  outcome: inactive
[7]
  outcome: inactive
[8]
  outcome: inactive
[9]
  outcome: inactive

## Cn1c(=O)cc(Oc2ccc(F)cc2F)c2cnc(NCC(C)(C)O)nc21
[1]
  outcome: inactive
[2]
  outcome: inactive
[3]
  outcome: inactive
[5]
  outcome: inactive
[6]
  outcome: inactive
[7]
  outcome: inactive
[8]
  outcome: inactive
[9]
  outcome: inactive

## CCCCC(CC)COC(=O)c1ccc(C(=O)OCC(CC)CCCC)cc1 (stereo not given)
[1]
  AC50: 31.5 µM (active)
[2]
  outcome: inactive
[3]
  outcome: inactive
[5]
  outcome: inactive
[6]
  outcome: inactive
[7]
  outcome: inactive
[8]
  outcome: inactive
[9]
  outcome: inactive

## CC(C)(O)c1coc(S(=O)(=O)NC(=O)Nc2c3c(cc4c2CCC4)CCC3)c1
[1]
  outcome: inactive
[2]
  outcome: inactive
[3]
  outcome: inactive
[5]
  outcome: inactive
[6]
  outcome: inactive
[7]
  outcome: inactive
[8]
  outcome: inactive
[9]
  outcome: inactive

## O=P(OC(CCl)CCl)(OC(CCl)CCl)OC(CCl)CCl
[1]
  AC50: 47.5 µM (active)
[2]
  AC50: 50 µM (active)
[3]
  outcome: inactive
[5]
  AC50: 59.2 µM (active)
[6]
  outcome: inactive
[7]
  outcome: inactive
[8]
  outcome: inactive
[9]
  outcome: inactive
